These results are taken from article PMC5540273 (PLoS ONE, 2017).

Several values for one entry are separate records, joined by “and”; a condition that tells them apart may be missing. Identical values can stand only once. Like-named read-outs stand apart in the source and are kept apart here.

In experiment [1] the test system is SRPK3. The settings on record: concentration: 1 μM, replicates: in singlicate; n = 1.
For experiment [2], the system named is STK16. Conditions: concentration: 1 μM, replicates: in singlicate, n = 1.
Experiment [3] relates to STK33. Conditions: concentration: 1 μM, replicates: in singlicate; n = 1.
The test system of experiment [4] is STK35. Conditions: concentration: 1 μM, replicates: in singlicate, n = 1.
In experiment [5] the test system is STK36. Conditions: concentration: 1 μM, replicates: in singlicate, n = 1.
In experiment [6] the test system is STK39. Conditions: concentration: 1 μM, replicates: in singlicate, n = 1.
Experiment [7] relates to SYK. Conditions: concentration: 1 μM, replicates: in singlicate, n = 1.
Experiment [8] relates to SgK110. Conditions: concentration: 1 μM, replicates: in singlicate; n = 1.
In experiment [9] the test system is T1, TAK1.
T1 construct: gene MAP3K7
The settings on record: concentration: 1 μM, replicates: in singlicate, n = 1.

Experiment [10] relates to TAOK1. Conditions: concentration: 1 μM, replicates: in singlicate, n = 1.
In experiment [11] the test system is TAOK2. Conditions: concentration: 1 μM, replicates: in singlicate; n = 1.
In experiment [12] the test system is TAOK3. Conditions: concentration: 1 μM, replicates: in singlicate, n = 1.
Experiment [13] deals with TBK1. The settings on record: concentration: 1 μM, replicates: in singlicate, n = 1.
For experiment [14], the system named is TEC. Conditions: concentration: 1 μM, replicates: in singlicate, n = 1.
In experiment [15] the test system is TESK1. The settings on record: concentration: 1 μM, replicates: in singlicate, n = 1.
For experiment [16], the system named is TGFBR1. Conditions: concentration: 1 μM, replicates: in singlicate, n = 1.
The test system of experiment [17] is TGFBR2. Conditions: concentration: 1 μM, replicates: in singlicate, n = 1.
In experiment [18] the test system is TIE1. The settings on record: concentration: 1 μM, replicates: in singlicate, n = 1.
Experiment [19] concerns T2, TIE2.
T2 construct: gene TEK
The settings on record: concentration: 1 μM, replicates: in singlicate, n = 1.

Experiment [20] deals with TLK1. Conditions: concentration: 1 μM, replicates: in singlicate, n = 1.
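Also: KINOMEscan kinase panel screen.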

For the compound `Cc1ccc(NC(=O)c2ccnc(N3CCN(C)CC3)c2)cc1-c1ccc(C(=O)NCC2CC2)cc1` [GW775604], the “%Inh” value is recorded as 5% in [1]; 0% in experiment [2]; 0% in experiment [3]; 1% in experiment [4]; 0% in experiment [5]; 0% in [6]. Besides, the “%Inh” value in [7] is 26%; in [8] it was 3%; in experiment [9], 0%; in experiment [10], 0%; in experiment [11], 13%; in experiment [12], 0%. Besides, the “%Inh” value in experiment [13] was determined as 13%; in experiment [14], 0%; in [15], 0%; in experiment [16], 25%; in [17], 0%; in experiment [18], 2%. The “%Inh” value in experiment [19] and in [20] was 0% throughout.
As to `O=C(Nc1n[nH]c2cc(-c3cccc(F)c3)ccc12)C1CC1` [SB-735464], the “%Inh” value was 37% in experiment [1]; 5% in [2]; 0% in experiment [3]; 12% in experiment [4]; 16% in [5]; 0% in experiment [6]. The “%Inh” value is 4% in experiment [7]; 0% in [8]; 6% in experiment [9]; 40% in experiment [10]; 32% in [11]; 8% in experiment [12]. The “%Inh” value worked out at 10% in [13]; 0% in experiment [14]; 17% in experiment [15]; 5% in [16]; 0% in experiment [17]; 0% in experiment [18]. Moreover, the “%Inh” value in experiment [19] and in experiment [20] was 16% in each case.
As for `Cn1cc(-c2ccc3c(c2)CCN3C(=O)Cc2ccccc2Cl)c2c(N)ncnc21` [GSK2608885], the “%Inh” value was 0% in [1]; 34% in experiment [2]; 18% in experiment [3]; 95.9% in experiment [4]; 100% in experiment [5]; 1% in experiment [6]. For the same compound, the “%Inh” value is 51% in [7]; 0% in [8]; 5% in experiment [9]; 50% in [10]; 0% in experiment [11]; 47% in experiment [12]. Also, the “%Inh” value is reported as 14% in [13]; 100% in experiment [14]; 43% in experiment [15]; 8% in experiment [16]; 23% in experiment [17]; 96% in [18]. For the same compound, the “%Inh” value in experiment [19] turned out to be 97.4%; in experiment [20], 29%.
For `COCCNC(=O)c1ccc(-c2cc(C(=O)NC3CC3)cc(F)c2C)cc1` [GW868318], the “%Inh” value in [1] came out at 20%; in experiment [2], 0%; in experiment [3], 10%; in experiment [4], 0%; in experiment [5], 2%; in experiment [6], 16%. Also, the “%Inh” value in experiment [7] worked out at 1%; in experiment [8] it was 21%; in experiment [9], 14%; in experiment [10], 29%; in [11], 16%; in experiment [12], 32%. In addition, the “%Inh” value in [13] came out at 34%; in [14] it was 11%; in experiment [15], 26%; in experiment [16] it was 0%; in experiment [17], 6%; in experiment [18], 17%. Also, the entries for the “%Inh” value in [19] and in experiment [20] were 17% and 14%, respectively.
On to `COc1ccc(CNC(=O)NC2CCN(c3ccnc(Nc4ccc(OC)cc4)n3)C2)cc1` (stereo not drawn) [GSK1379727], for which the “%Inh” value in experiment [1] amounted to 0%; in experiment [2], 16%; in [3], 0%; in [4], 0%; in experiment [5] it was 0%; in [6], 5%. The “%Inh” value is recorded as 22% in experiment [7]; 7% in experiment [8]; 0% in experiment [9]; 0% in experiment [10]; 7% in [11]; 0% in experiment [12]. Further, the “%Inh” value is recorded as 0% in experiment [13]; 0% in experiment [14]; 16% in experiment [15]; 38% in [16]; 0% in experiment [17]; 17% in experiment [18]. The “%Inh” value in [19] and in experiment [20] was 0% in each case.
For the compound `CN1c2ccc(NCc3ccc(F)cc3)cc2-c2c(cnn2C)S1(=O)=O`, the “%Inh” value in experiment [1], in experiment [2], in [3], in experiment [4], in experiment [5] and in experiment [6] was 0% each time. For the same compound, the “%Inh” value in experiment [7] came out at 8%; in experiment [8] it was 67%; in experiment [9], 0%; in experiment [10], 0%; in experiment [11], 26%; in [12], 0%. For the same compound, the “%Inh” value came to 0% in experiment [13]; 0% in experiment [14]; 14% in experiment [15]; 2% in experiment [16]; 16% in experiment [17]; 8% in experiment [18]. The “%Inh” value in experiment [19] is given as 0%; in experiment [20], 13%.
Regarding `NS(=O)(=O)CCc1cccc(Nc2nccc(-c3c(-c4cccc(NC(=O)c5c(F)cccc5F)c4)nn4ccccc34)n2)c1` [GSK336735], the “%Inh” value in experiment [1] is 55%; in experiment [2], 28%; in [3], 0%; in [4], 90.7%; in experiment [5] it was 99.9%; in [6], 1%. Also, the “%Inh” value was 74% in experiment [7]; 0% in experiment [8]; 27% in experiment [9]; 73% in experiment [10]; 32% in [11]; 88% in experiment [12]. For the same compound, the “%Inh” value in experiment [13] is 15%; in experiment [14], 95.6%; in experiment [15], 50%; in experiment [16] it was 3%; in [17] it was 20%; in experiment [18] it was 96.8%. The “%Inh” value is 91.1% in [19] and 8% in [20].
As to `NCC(NC(=O)c1cc(-c2cn[nH]c2)c(-c2ccnc3[nH]ccc23)s1)c1ccccc1.O=C(O)C(F)(F)F.O=C(O)C(F)(F)F` (stereo not drawn) [GSK1325775], the “%Inh” value in [1] came out at 37%; in experiment [2] it was 46%; in [3], 79%; in experiment [4], 0%; in experiment [5], 0%; in experiment [6] it was 9%. Moreover, the “%Inh” value in [7] turned out to be 0%; in [8], 66%; in [9], 78%; in experiment [10], 91.9%; in [11], 40%; in [12], 40%. The “%Inh” value was found to be 20% in [13]; 1% in [14]; 18% in experiment [15]; 4% in [16]; 0% in [17]; 6% in experiment [18]. Besides, the figures for the “%Inh” value in experiment [19] and in experiment [20] were 0% and 5%, respectively.
For the compound `CC(C)(CN)c1nc(-c2ccc(Cl)c(O)c2)c(-c2ccncc2)[nH]1.O=C(O)C(F)(F)F` [SB-477794], the “%Inh” value in experiment [1] is 0%; in experiment [2] (1 µM) it was 18% and 0%; in [3], 52%; in experiment [4] (1 µM) it was 59% and 62%; in experiment [5] (1 µM) it was 86% and 87%; in [6] (1 µM), 42% and 20%. Moreover, the “%Inh” value is 13% and 28% in [7] (1 µM); 0% in experiment [8]; 62% and 75% in experiment [9] (1 µM); 2% and 16% in experiment [10] (1 µM); 0% in [11]; 6% and 0% in experiment [12] (1 µM). Also, the “%Inh” value in [13] (1 µM) was 0% and 5%; in [14] (1 µM), 13% and 0%; in experiment [15] (1 µM), 100% and 56%; in [16] (1 µM) it was 98.8% and 96.2%; in experiment [17] (1 µM), 99.2% and 99.6%; in experiment [18] (1 µM), 1% and 0%. Moreover, the “%Inh” value in [19] (1 µM) was 3% and 22%; in experiment [20] (1 µM), 20% and 11%.
